From PubChem BioAssay (Tox21)
Inconclusive results are not listed. Active and inactive are the calls of the source. Calls follow the shape of the full dose curve.

How the values were obtained:
[1] = target: Acetylcholinesterase (Homo sapiens) (UniProt P22303); assay: Acetylcholinesterase (AChE) small molecule antagonists: colormetric cell-based qHTS assay (AID 1347395); also: nearly all actives have a fitted effect of over 30% in size
Method in brief: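 In this cell-based qHTS, attached SH-SY5Y cells were treated with test chemicals for 30 min, after which acetylthiocholine hydrolysis was followed by DTNB colour development over 90 min at 37 C.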

[2] = target: Acetylcholinesterase (Homo sapiens) (UniProt P22303); assay: Acetylcholinesterase (AChE) small molecule antagonists: enzyme-based qHTS assay (AID 1347397); conditions: Potency: AChE enzyme activity inhibition; outcome: AChE enzyme activity inhibition; also: nearly all actives have a fitted effect of over 55% in size
Method in brief: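 rhAChE 50 mU/mL (dispensed) + cpd or DMSO, 30 min RT; add DTNB/acetylthiocholine cocktail, 10 min RT; colorimetric thiocholine readout. qHTS, 1536-well format.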

[3] = target: Acetylcholinesterase (Homo sapiens) (UniProt P22303); assay: Acetylcholinesterase (AChE) small molecule antagonists: fluorescence cell-based qHTS assay (AID 1347398); conditions: Potency: AChE activity; outcome: AChE activity; also: nearly all actives have a fitted effect of over 50% in size
Method in brief: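 Read-out is Thiolite Green fluorescence at Ex/Em = 490/520 nm, formed by reaction with thiocholine released when cellular AChE in SH-SY5Y cells hydrolyzes acetylthiocholine. Compounds were preincubated 30 min at 37 C before substrate.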

[4] = target: Acetylcholinesterase (Homo sapiens) (UniProt P22303); assay: Acetylcholinesterase (AChE) small molecule antagonists: enzyme-based qHTS assay with human liver microsomes (AID 1347399); conditions: Potency: qHTS inhibition; outcome: qHTS inhibition; also: nearly all actives have a fitted effect of over 60% in size
Method in brief: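 Recombinant human AChE (50 mU/mL in the enzyme mix) and human liver microsomes (0.25 mg/mL final) were preincubated with compound and NADPH (0.25 mg/mL final) for 30 min at 37 C. Acetylthiocholine/DTNB was then added; thiocholine was read colorimetrically after 10 min at room temperature.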
% is scaled to controls: 0 for no effect and ±100 for the full control effect.

Chain of Acetylcholinesterase (Homo sapiens) (P22303 whole entry, looked up): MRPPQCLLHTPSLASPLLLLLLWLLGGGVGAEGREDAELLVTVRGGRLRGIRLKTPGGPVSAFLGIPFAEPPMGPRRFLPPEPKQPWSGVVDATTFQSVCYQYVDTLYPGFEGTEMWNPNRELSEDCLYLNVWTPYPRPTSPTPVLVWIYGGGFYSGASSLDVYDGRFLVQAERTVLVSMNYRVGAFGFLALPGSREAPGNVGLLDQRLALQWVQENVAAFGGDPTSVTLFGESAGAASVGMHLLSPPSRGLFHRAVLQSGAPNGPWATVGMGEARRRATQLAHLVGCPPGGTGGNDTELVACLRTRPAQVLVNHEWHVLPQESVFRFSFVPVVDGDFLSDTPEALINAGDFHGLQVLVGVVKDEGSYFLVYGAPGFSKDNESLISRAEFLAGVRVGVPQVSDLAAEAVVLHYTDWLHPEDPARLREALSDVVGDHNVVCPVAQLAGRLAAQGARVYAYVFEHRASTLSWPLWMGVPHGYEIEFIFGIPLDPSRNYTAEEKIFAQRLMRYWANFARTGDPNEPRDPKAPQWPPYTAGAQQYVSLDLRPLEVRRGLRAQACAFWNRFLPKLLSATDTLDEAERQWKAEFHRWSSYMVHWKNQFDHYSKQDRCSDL

CC(C)Nc1nc(N)nc(Cl)n1
inactive: Potency [1] | Potency [2] | Potency [3] | Potency [4]

CC(=O)c1ccccc1N
inactive: Potency [1] | Potency [2] | Potency [3] | Potency [4]

Nc1cccc2c(=O)[nH][nH]c(=O)c12
inactive: Potency [1] | Potency [2] | Potency [3] | Potency [4]

O=C(O)CNC(=O)c1ccc([N+](=O)[O-])cc1
inactive: Potency [1] | Potency [2] | Potency [3] | Potency [4]

CC1(C)CCC[C@]2(C)[C@H]3CCO[C@]3(C)CC[C@@H]12
inactive: Potency [1] | Potency [2] | Potency [3] | Potency [4]

C[Si](Cl)(c1ccccc1)c1ccccc1
inactive: Potency [1] | Potency [2] | Potency [3] | Potency [4]

FC(F)OC(Cl)C(F)(F)F (configuration not stated)
inactive: Potency [1] | Potency [2] | Potency [3] | Potency [4]

COC(=O)C1CC(=O)C(C(=O)OC)CC1=O (configuration not stated)
inactive: activity, negative = inhibition [1] 2.2% [at 10.5 µM] | activity change, negative = inhibition [2] 0.472% [at 10.5 µM] | activity change, negative = inhibition [3] 1.15% [at 10.5 µM] | activity change, negative = inhibition [4] -0.962% [at 10.5 µM]

Cc1cccc(C)n1
inactive: Potency [1] | Potency [2] | Potency [3] | Potency [4]

CCCCCCCCCCCCCC(=O)OC
inactive: Potency [1] | Potency [2] | Potency [3] | Potency [4]

Oc1c(Br)cc(Br)c2cccnc12
inactive: Potency [1] | Potency [2] | Potency [3] | Potency [4]

C=C(C)CS(=O)(=O)O
inactive: Potency [1] | Potency [2] | Potency [3] | Potency [4]

CCCCCCC(O)CO (configuration not stated)
inactive: Potency [1] | Potency [2] | Potency [3] | Potency [4]

CC1=NN(c2cccc(S(=O)(=O)O)c2)C(=O)C1
inactive: Potency [1] | Potency [2] | Potency [3] | Potency [4]

CCOC(=N)CC(=O)OCC
inactive: Potency [1] | Potency [2] | Potency [3] | Potency [4]

Cc1cncc(C)c1
inactive: Potency [1] | Potency [2] | Potency [3] | Potency [4]

CC(C)NC(=O)c1ccc(C=O)cc1
inactive: Potency [1] | Potency [2] | Potency [3] | Potency [4]

CC(=O)C1CCCCC1=O (configuration not stated)
inactive: Potency [1] | Potency [2] | Potency [3] | Potency [4]

Brc1cc2ccccc2c2ccccc12
inactive: Potency [1] | Potency [2] | Potency [3] | Potency [4]

C=CCN1CCc2nc(N)sc2CC1
inactive: Potency [1] | Potency [2] | Potency [3] | Potency [4]

Cc1cc(N)c(S(=O)(=O)O)cc1Cl
inactive: Potency [1] | Potency [2] | Potency [3] | Potency [4]

CCCCOCCOC(=O)COc1ccc(Cl)cc1Cl
inactive: Potency [1] | Potency [2] | Potency [3] | Potency [4]

C[C@H](CN1CCCC1)C(=O)c1ccc(C(F)(F)F)cc1
inactive: Potency [1] | Potency [2] | Potency [3] | Potency [4]

CC(C)COC(=O)CC(C(=O)OCC(C)C)S(=O)(=O)O (configuration not stated)
inactive: Potency [1] | Potency [2] | Potency [3] | Potency [4]

COCc1ccc(COC)cc1
inactive: Potency [1] | Potency [2] | Potency [3] | Potency [4]

CCOC(=O)C(C)Oc1ccc(Oc2nc3ccc(Cl)cc3o2)cc1 (configuration not stated)
inactive: Potency [1] | Potency [2] | Potency [3] | Potency [4]

COc1ccc2c(c1OC)C(=O)O[C@@H]2[C@H]1c2c(cc3c(c2OC)OCO3)CCN1C
inactive: Potency [1] | Potency [2] | Potency [3] | Potency [4]

CCCCCCCCCCCCCOP(=O)(O)O
inactive: Potency [1] | Potency [2] | Potency [3] | Potency [4]

CC/C=C\CCOC(=O)c1ccccc1
inactive: Potency [1] | Potency [2] | Potency [3] | Potency [4]

CCc1c(Br)c(Br)c(Br)c(Br)c1Br
inactive: Potency [1] | Potency [2] | Potency [3] | Potency [4]

c1ccc2c(c1)ccc1c3ccccc3ccc21
inactive: Potency [1] | Potency [2] | Potency [3] | Potency [4]

C=CCCCCCCCCCCC
inactive: activity, negative = inhibition [1] -0.0098% [at 10.5 µM] | activity change, negative = inhibition [2] 0.273% [at 10.5 µM] | activity change, negative = inhibition [3] 5.55% [at 10.5 µM] | activity change, negative = inhibition [4] 0.324% [at 10.5 µM]

CCCCOCCOC(=O)COc1nc(Cl)c(Cl)cc1Cl
inactive: Potency [1] | Potency [2] | Potency [3] | Potency [4]

CCCCCCNC(=O)n1cc(F)c(=O)[nH]c1=O
inactive: Potency [1] | Potency [2] | Potency [3] | Potency [4]

C=C(C)[C@H]1CC=C(C)CC1
inactive: Potency [1] | Potency [2] | Potency [3] | Potency [4]

O=CN1CCCCC1
inactive: Potency [1] | Potency [2] | Potency [3] | Potency [4]

Cc1ccc(S(=O)(=O)C(I)I)cc1
inactive: Potency [1] | Potency [2] | Potency [3] | Potency [4]

Nc1ccc(S(=O)(=O)O)c(N)c1
inactive: Potency [1] | Potency [2] | Potency [3] | Potency [4]

CCCCCCCCCCCCCCCC
inactive: Potency [1] | Potency [2] | Potency [3] | Potency [4]

CC(C)=CCNc1ncnc2c1ncn2[C@@H]1O[C@H](CO)[C@@H](O)[C@H]1O
inactive: Potency [1] | Potency [2] | Potency [3] | Potency [4]

COC(=O)c1ccc(I)cc1S(=O)(=O)NC(=O)Nc1nc(C)nc(OC)n1
inactive: Potency [1] | Potency [2] | Potency [3] | Potency [4]

CO[Si](CCCNc1ccccc1)(OC)OC
inactive: Potency [1] | Potency [2] | Potency [3] | Potency [4]

COc1ccc(OC(=O)N(CC(=O)O)Cc2ccc(OCCc3nc(-c4ccccc4)oc3C)cc2)cc1
inactive: Potency [1] | Potency [2] | Potency [3] | Potency [4]
